Assay results reported in ChEMBL document CHEMBL2218924, “A broad activity screen in support of a chemogenomic map for kinase signalling research and drug discovery” (Biochem J, 2013).

Tests used:
[1] = biological target: T1, Serine/threonine-protein kinase BRSK1 (Homo sapiens) (UniProt Q8TDC3); conditions: at 1 µM
T1 sequence (whole entry): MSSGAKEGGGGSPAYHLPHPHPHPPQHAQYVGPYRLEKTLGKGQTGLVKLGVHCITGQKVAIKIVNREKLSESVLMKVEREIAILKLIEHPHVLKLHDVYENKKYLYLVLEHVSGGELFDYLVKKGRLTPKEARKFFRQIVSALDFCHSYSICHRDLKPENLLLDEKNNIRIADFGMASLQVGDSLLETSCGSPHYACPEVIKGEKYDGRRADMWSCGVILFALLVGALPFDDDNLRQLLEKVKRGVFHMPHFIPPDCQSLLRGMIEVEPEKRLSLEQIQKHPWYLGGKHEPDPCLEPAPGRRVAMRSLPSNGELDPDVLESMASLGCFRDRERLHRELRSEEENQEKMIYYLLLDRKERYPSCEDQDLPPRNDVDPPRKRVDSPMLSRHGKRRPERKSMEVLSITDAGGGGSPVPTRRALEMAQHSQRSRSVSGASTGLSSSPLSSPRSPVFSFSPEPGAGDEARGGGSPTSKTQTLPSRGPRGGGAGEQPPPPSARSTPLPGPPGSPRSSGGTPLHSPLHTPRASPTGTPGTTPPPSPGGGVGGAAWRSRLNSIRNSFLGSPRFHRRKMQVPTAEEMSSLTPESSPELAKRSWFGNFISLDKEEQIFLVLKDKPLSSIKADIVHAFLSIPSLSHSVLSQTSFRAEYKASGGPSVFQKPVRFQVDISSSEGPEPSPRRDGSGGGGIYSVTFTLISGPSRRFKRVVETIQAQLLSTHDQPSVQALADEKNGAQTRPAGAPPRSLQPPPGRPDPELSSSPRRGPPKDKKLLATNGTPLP

[2] = biological target: T1, Serine/threonine-protein kinase BRSK1 (Homo sapiens); conditions: at 10 µM
[3] = biological target: T2, Serine/threonine-protein kinase BRSK2 (Homo sapiens) (UniProt Q8IWQ3); conditions: at 1 µM
T2 sequence (whole entry): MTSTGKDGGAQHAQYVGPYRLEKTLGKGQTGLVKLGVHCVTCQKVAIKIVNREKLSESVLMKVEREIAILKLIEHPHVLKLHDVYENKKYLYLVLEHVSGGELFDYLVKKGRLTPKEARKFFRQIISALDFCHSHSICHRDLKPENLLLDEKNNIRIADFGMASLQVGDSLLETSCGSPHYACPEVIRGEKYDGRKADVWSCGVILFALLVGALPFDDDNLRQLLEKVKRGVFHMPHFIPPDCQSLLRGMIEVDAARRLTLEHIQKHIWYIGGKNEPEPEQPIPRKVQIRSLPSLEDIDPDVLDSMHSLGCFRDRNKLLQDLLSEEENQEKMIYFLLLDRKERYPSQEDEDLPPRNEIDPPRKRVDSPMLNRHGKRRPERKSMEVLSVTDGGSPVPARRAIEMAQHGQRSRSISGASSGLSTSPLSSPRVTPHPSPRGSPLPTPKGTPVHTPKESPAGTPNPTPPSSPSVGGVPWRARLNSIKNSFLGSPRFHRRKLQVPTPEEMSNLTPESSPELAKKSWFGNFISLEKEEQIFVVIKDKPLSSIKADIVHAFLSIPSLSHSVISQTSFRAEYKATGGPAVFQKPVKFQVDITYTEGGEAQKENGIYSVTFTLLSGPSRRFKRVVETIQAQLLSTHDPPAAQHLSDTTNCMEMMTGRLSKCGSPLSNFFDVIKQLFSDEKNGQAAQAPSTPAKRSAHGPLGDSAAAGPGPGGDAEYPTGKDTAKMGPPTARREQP

[4] = biological target: T2, Serine/threonine-protein kinase BRSK2 (Homo sapiens); conditions: at 10 µM
[5] = biological target: T3, Cyclin-dependent kinase 1/cyclin B1 (Homo sapiens) (UniProt P06493+P14635); conditions: at 1 µM
[6] = biological target: T3, Cyclin-dependent kinase 1/cyclin B1 (Homo sapiens); conditions: at 10 µM
[7] = biological target: T4, Cyclin-dependent kinase 2/cyclin A (Homo sapiens) (UniProt P24941+P20248+P78396); conditions: at 1 µM
[8] = biological target: T4, Cyclin-dependent kinase 2/cyclin A (Homo sapiens); conditions: at 10 µM
[9] = biological target: T5, Cyclin-dependent kinase 2/cyclin E (Homo sapiens) (UniProt P24864+P24941+O96020); conditions: at 1 µM
[10] = biological target: T5, Cyclin-dependent kinase 2/cyclin E (Homo sapiens); conditions: at 10 µM
[11] = biological target: T6, CDK3/cyclin E (Homo sapiens) (UniProt P24864+O96020+Q00526); conditions: at 1 µM
[12] = biological target: T6, CDK3/cyclin E (Homo sapiens); conditions: at 10 µM
[13] = biological target: T7, Cyclin-dependent kinase 5/CDK5 activator 1 (Homo sapiens) (UniProt Q00535+Q15078); conditions: at 1 µM
[14] = biological target: T7, Cyclin-dependent kinase 5/CDK5 activator 1 (Homo sapiens); conditions: at 10 µM
[15] = biological target: T7, Cyclin-dependent kinase 5/CDK5 activator 1 (Homo sapiens); conditions: at 1 µM; remark: listed apart in the source
[16] = biological target: T7, Cyclin-dependent kinase 5/CDK5 activator 1 (Homo sapiens); conditions: at 10 µM; remark: listed apart in the source
[17] = biological target: T8, CDK6/cyclin D3 (Homo sapiens) (UniProt P30281+Q00534); conditions: at 1 µM
[18] = biological target: T8, CDK6/cyclin D3 (Homo sapiens); conditions: at 10 µM
[19] = biological target: T9, Cyclin-dependent kinase 7/ cyclin H (Homo sapiens) (UniProt P51946+P50613); conditions: at 1 µM
[20] = biological target: T9, Cyclin-dependent kinase 7/ cyclin H (Homo sapiens); conditions: at 10 µM

T3 sequence (P06493 whole entry, looked up): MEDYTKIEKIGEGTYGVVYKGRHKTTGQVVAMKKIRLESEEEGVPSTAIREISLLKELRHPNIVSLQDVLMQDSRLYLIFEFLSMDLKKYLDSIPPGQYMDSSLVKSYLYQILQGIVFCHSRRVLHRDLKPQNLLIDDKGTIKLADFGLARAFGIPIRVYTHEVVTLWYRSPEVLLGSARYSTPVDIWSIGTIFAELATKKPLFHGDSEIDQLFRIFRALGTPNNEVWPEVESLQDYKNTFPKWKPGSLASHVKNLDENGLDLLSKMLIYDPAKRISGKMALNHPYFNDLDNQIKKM
T3 sequence (P14635 whole entry, looked up): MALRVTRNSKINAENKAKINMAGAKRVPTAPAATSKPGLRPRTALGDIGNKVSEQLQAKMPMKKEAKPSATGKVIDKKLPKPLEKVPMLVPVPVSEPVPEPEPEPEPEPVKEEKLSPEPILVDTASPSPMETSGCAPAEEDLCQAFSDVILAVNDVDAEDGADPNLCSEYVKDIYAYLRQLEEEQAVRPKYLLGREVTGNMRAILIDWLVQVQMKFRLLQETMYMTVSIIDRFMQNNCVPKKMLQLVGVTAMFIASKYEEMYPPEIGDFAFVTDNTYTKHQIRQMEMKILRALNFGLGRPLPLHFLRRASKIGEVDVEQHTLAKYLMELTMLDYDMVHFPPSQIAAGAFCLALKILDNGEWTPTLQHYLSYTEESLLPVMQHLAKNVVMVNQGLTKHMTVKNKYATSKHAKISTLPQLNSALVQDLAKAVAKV
T7 sequence (Q00535 whole entry): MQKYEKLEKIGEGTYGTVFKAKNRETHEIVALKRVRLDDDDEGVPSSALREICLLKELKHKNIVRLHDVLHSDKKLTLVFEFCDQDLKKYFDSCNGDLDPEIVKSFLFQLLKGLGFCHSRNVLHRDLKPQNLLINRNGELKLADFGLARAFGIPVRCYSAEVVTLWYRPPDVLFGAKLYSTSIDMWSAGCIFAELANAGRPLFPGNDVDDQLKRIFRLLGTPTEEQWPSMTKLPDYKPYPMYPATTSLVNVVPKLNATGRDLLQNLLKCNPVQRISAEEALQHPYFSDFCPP
T7 sequence (Q15078 99-307 partner limits assumed): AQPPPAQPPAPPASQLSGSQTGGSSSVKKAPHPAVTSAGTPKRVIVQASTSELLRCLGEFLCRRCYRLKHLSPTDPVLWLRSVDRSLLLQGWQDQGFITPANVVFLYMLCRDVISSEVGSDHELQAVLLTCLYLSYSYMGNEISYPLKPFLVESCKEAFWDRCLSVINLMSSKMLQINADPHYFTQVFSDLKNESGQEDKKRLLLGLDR
T6 sequence (O96020 whole entry, looked up): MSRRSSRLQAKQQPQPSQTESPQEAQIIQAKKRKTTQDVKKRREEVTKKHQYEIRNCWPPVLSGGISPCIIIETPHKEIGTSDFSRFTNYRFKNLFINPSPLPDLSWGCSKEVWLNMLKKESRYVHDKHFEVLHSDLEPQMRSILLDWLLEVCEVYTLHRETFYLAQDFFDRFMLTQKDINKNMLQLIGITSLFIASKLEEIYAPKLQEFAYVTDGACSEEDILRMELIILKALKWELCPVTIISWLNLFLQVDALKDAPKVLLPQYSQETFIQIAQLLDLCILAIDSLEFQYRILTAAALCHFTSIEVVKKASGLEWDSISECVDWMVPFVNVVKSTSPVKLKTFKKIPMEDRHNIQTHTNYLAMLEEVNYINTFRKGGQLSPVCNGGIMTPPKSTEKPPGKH
T6 sequence (P24864 whole entry, looked up): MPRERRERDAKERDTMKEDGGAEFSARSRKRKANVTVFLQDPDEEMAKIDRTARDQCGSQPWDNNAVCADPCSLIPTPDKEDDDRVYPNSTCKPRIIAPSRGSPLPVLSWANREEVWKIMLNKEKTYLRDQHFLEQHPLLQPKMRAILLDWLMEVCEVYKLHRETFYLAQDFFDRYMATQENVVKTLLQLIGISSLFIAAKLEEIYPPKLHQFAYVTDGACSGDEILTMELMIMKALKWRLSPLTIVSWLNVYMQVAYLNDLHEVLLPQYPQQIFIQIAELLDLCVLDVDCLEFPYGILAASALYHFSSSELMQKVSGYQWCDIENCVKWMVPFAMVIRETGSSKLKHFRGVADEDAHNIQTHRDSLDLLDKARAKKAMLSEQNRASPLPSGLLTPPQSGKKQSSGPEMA
T6 sequence (Q00526 whole entry, looked up): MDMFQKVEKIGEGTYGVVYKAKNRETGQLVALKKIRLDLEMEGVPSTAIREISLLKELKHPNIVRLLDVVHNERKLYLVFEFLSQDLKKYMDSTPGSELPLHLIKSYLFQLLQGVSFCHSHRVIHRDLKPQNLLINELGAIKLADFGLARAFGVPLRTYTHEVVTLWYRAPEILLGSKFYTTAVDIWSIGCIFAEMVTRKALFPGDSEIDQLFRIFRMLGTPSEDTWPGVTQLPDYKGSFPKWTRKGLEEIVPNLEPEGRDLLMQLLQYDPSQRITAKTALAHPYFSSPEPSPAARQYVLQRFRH

| SMILES | residual activity [1] | residual activity [2] | residual activity [3] | residual activity [4] | residual activity [5] | residual activity [6] | residual activity [7] | residual activity [8] | residual activity [9] | residual activity [10] | residual activity [11] | residual activity [12] | residual activity [13] | residual activity [14] | residual activity [15] | residual activity [16] | residual activity [17] | residual activity [18] | residual activity [19] | residual activity [20] |
| --- | --- | --- | --- | --- | --- | --- | --- | --- | --- | --- | --- | --- | --- | --- | --- | --- | --- | --- | --- | --- |
| O=C(Nc1cccc(Nc2nccc(Nc3cccc(C(F)(F)F)c3)n2)c1)C1CC1 | 26% | 27% | 93% | 40% | 96% | 102% | 127% | 93% | 94% | 97% | 98% | 72% | 94% | 98% | 107% | 98% | 102% | 39% | 92% | 86% |
| Nc1cccc(-c2cc3c(Oc4cccc(O)c4)ncnc3[nH]2)c1 | 45% | 8% | 75% | 20% | 81% | 33% | 74% | 27% | 91% | 41% | 82% | 34% | 53% | 12% | 72% | 14% | 101% | 64% | 101% | 67% |
| Ic1cccc(CSc2nnc(-c3ccncc3)o2)c1 | 84% | 87% | 113% | 97% | 18% | 14% | 85% | 68% | 41% | 32% | 70% | 57% | 5% | 4% | 8% | 3% | 80% | 73% | 93% | 72% |
| Cn1cnc2cc3c(Nc4cccc(Br)c4)ncnc3cc21 | 58% | 13% | 91% | 62% | 103% | 94% | 132% | 87% | 110% | 102% | 102% | 81% | 96% | 104% | 98% | 90% | 99% | 92% | 84% | 102% |
| CCOc1cc2ncnc(Nc3cccc(Br)c3)c2cc1OCC | 12% | 15% | 95% | 60% | 93% | 89% | 136% | 89% | 92% | 79% | 103% | 87% | 105% | 97% | 95% | 81% | 96% | 88% | 86% | 84% |
| CC(=O)O/N=C1\C(=C2\C(=O)Nc3cc(Br)ccc32)Nc2ccccc21 | 48% | 24% | 52% | 21% | 90% | 34% | 60% | 24% | 42% | 9% | 12% | 2% | 35% | 10% | 60% | 9% | 91% | 54% | 78% | 45% |
| COc1cc2ncnc(Nc3ccc(Oc4ccccc4)cc3)c2cc1OC | 55% | 60% | 89% | 102% | 99% | 102% | 130% | 101% | 106% | 106% | 94% | 91% | 108% | 92% | 98% | 109% | 101% | 92% | 98% | 100% |
| O=C1NC(=O)/C(=C/c2ccc3c(c2)OC(F)(F)O3)S1 | 86% | 71% | 76% | 62% | 101% | 104% | 140% | 96% | 102% | 113% | 104% | 89% | 102% | 91% | 101% | 94% | 98% | 90% | 88% | 86% |
| O=C1Nc2ccccc2/C1=C1/Nc2ccccc2/C1=N\OCCC(O)CO (stereo not given) | 26% | 39% | 33% | 4% | 25% | 6% | 12% | 11% | 9% | 4% | 21% | 2% | 4% | 4% | 6% | 5% | 16% | 4% | 19% | 2% |
| O=C(Nc1cccc(Nc2cc(Nc3cccc(C(F)(F)F)c3)ncn2)c1)C1CC1 | 67% | 29% | 83% | 47% | 92% | 89% | 120% | 71% | 99% | 76% | 100% | 77% | 89% | 63% | 101% | 57% | 94% | 69% | 88% | 80% |
| CC(C)n1cnc2/c(=N/c3cccc(Cl)c3)nc(NCCO)[nH]c21 | 89% | 89% | 118% | 104% | 58% | 13% | 24% | 5% | 25% | 2% | 44% | 8% | 3% | 0% | 8% | 1% | 92% | 58% | 45% | 7% |
| Cc1nc(-c2ccccc2)c(-c2ccncc2)o1 | 103% | 85% | 120% | 96% | 104% | 92% | 97% | 92% | 104% | 95% | 92% | 91% | 96% | 94% | 129% | 93% | 110% | 86% | 105% | 96% |
| O=C1NC(=O)c2cc(Nc3ccc(F)cc3)c(Nc3ccc(F)cc3)cc21 | 48% | 56% | 107% | 92% | 111% | 90% | 129% | 79% | 98% | 69% | 86% | 66% | 112% | 49% | 81% | 60% | 98% | 86% | 78% | 112% |
| COc1cc2ncnc(N3CCN(C(=O)Nc4ccc(Oc5ccccc5)cc4)CC3)c2cc1OC | 79% | 91% | 113% | 126% | 119% | 109% | 117% | 92% | 98% | 96% | 79% | 75% | 95% | 55% | 108% | 75% | 82% | 86% | 90% | 93% |
